The nature of experiment [1]: qHTS assay to identify small molecule antagonists of the retinoic acid receptor (RAR) signaling pathway (AID 1159552; also: nearly all actives have a fitted effect of over 50% in size). Put shortly:
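Test chemicals and DMSO controls were pin-transferred onto C3RL4 cells a day after seeding; retinol (1 uM final) followed at once. Luminescent reporter output was quantified after 6 hr of co-incubation and 30 min with detection reagent.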
For orientation: Quantitative high-throughput screening tests each substance at several concentrations.

Experiment [2] can be described thus: qHTS assay to identify small molecule agonists of the retinoic acid receptor (RAR) signaling pathway (AID 1159553). Put shortly:
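Quantitative high-throughput format: the Tox21 10K library was tested on C3RL4 RARE-luciferase cells for 6 hr at 37 C and 5% CO2, with luminescence measured after a 30 min room-temperature reagent step.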

Experiment [3] is described as follows: qHTS assay to identify small molecule antagonists of the estrogen related receptor (ERR) signaling pathway - cell viability counter screen (AID 1224818). Also: series mostly up to about 46 µM. The method, boiled down: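 Quantitative high-throughput viability counter screen in ERR cells. Compounds (DMSO) incubated 17.5 h at 37 C; read-out was CellTiter-Fluor fluorescence.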
The nature of experiment [4]: qHTS assay to identify small molecule antagonists of the estrogen related receptor (ERR) signaling pathway from Tox21 library - cell viability counter screen (AID 1224834). Also: nearly all actives have a fitted effect of over 30% in size. Also: potency is read from the fitted curve at half-maximal effect. The method, boiled down: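 Compounds in DMSO were pinned onto ERR cells that had been incubated for 6 h, and the plates were held at 37 C for 17.5 h. CellTiter-Fluor reagent was then added and fluorescence was measured after 30 min.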

The nature of experiment [5]: qHTS assay to identify small molecule agonists of the constitutive androstane receptor (CAR) signaling pathway - cell viability counter screen (AID 1224836). Also: nearly all actives have a fitted effect of over 45% in size. Also: potency is read from the fitted curve at half-maximal effect. Put shortly:
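23 h treatment, 37 C, 5% CO2. Cell line: HepG2 stably expressing hCAR with a CYP2B6-2.2kb construct. Co-treatment: PK11195, 0.75 uM final. Read-out: CellTiter-Fluor fluorescence intensity.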

Experiment [6] is described as follows: qHTS assay to identify small molecule antagonists of the constitutive androstane receptor (CAR) signaling pathway - cell viability counter screen (AID 1224837). Also: nearly all actives have a fitted effect of over 45% in size. Also: potency is read from the fitted curve at half-maximal effect. The method, boiled down: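 Cells are seeded, rested 4 hr at 37 C/5% CO2, dosed with compound (15-point series) and 50 nM CITCO, incubated a further 23 hr, and then CellTiter-Fluor reagent is added before fluorescence is read. The line is HepG2 with stable hCAR and CYP2B6-2.2kb.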

Experiment [7] concerns the target Nuclear receptor subfamily 1 group I member 3 (Homo sapiens) (UniProt Q14994). Description: qHTS assay to identify small molecule antagonists of the constitutive androstane receptor (CAR) signaling pathway (AID 1224838).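 Also: HepG2 cells stably expressing hCAR with CYP2B6 luciferase reporter stimulated by CITCO; nearly all actives have a fitted effect of over 40% in size.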 The method, boiled down: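 Luminescence from a CYP2B6-2.2kb promoter reporter in hCAR-expressing HepG2 cells reflects CAR signaling. Cells received compounds at 15 concentrations and 50 nM CITCO (final), then incubated 24 h at 37 C/5% CO2.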

For experiment [8] the target is unchanged. Nature of the experiment: qHTS assay to identify small molecule agonists of the constitutive androstane receptor (CAR) signaling pathway (AID 1224839). Also: nearly all actives have a fitted effect of over 15% in size. Also: potency is read from the fitted curve at half-maximal effect.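 As to activation: HepG2 cells stably carrying human CAR and a CYP2B6 luciferase reporter; series mostly up to about 92 µM.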 Put shortly: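 Compounds tested at 15 concentrations on HepG2 cells stably harbouring hCAR and CYP2B6-2.2kb reporter constructs, co-treated with PK11195 (0.75 uM final), 24 h at 37 C; luminescent reporter signal quantified.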

Experiment [9] is described as follows: qHTS assay to identify small molecule antagonists of the estrogen related receptor signaling pathway with the pleiotropic PPARgamma coactivator (PGC) from Tox21 10K library - cell viability counter screen (AID 1224840; active = well fitted cell-killing curve with a large enough effect in the repeat runs, not every such curve was filed as active; also: nearly all actives have a fitted effect of over 40% in size; also: potency is read from the fitted curve at half-maximal effect). The method, boiled down:
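Cell viability is measured by CellTiter-Fluor fluorescence in PGC/ERR cells that receive compounds after a 6-hour attachment period and are then incubated 17.5 hours at 37 C.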

A short description of experiment [10]: qHTS assay to identify small molecule agonists of the hypoxia (HIF-1) signaling pathway - cell viability counter screen (AID 1224844; calls by dose curve; also: nearly all actives have a fitted effect of over 50% in size; also: potency is read from the fitted curve at half-maximal effect). The method, boiled down:
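Viability counter screen: HRE-bla ME-180 cells plated 5 hrs before compound addition, treated 17 hrs at 37C and 5% CO2, then CellTiter-Glo added after the FRET reporter read; luminescence after 30 min.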

Experiment [11] is described as follows: qHTS assay to identify small molecule antagonists of the retinoid acid receptor (RAR) signaling pathway - cell viability counter screen (AID 1159551). Also: nearly all actives have a fitted effect of over 35% in size. Also: potency is read from the fitted curve at half-maximal effect. Put shortly:
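ATP-based viability, C3RL4 cells, 6 h at 37 C with 1 uM final retinol co-added after compound; luminescence read 30 min post CellTiter-Glo, RT.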

For experiment [12], the target named is Luciferin 4-monooxygenase (Photinus pyralis) (UniProt P08659). Nature of the experiment: qHTS assay to identify small molecule inhibitors of firefly luciferase (AID 1224835). Also: nearly all actives have a fitted effect of over 25% in size. Also: potency is read from the fitted curve at half-maximal effect. The method, boiled down: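 Inhibition of purified Photinus luciferase is measured by luminescence. Substrate levels (D-luciferin, ATP) sit at their KM values. Each compound is tested in a concentration series.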

Experiment [13] deals with Thyrotropin receptor (Homo sapiens) (UniProt P16473). Description: qHTS assay to identify small molecule agonists of the thyroid stimulating hormone receptor (TSHR) signaling pathway (AID 1224843; calls by dose curve; also: nearly all actives have a fitted effect of over 45% in size; also: potency is read from the fitted curve at half-maximal effect). The method, boiled down: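 Agonist activity read as cAMP rise via d2/cryptate HTRF competition, 1 h room-temperature detection, in HEK293 cells expressing TSHR. Fifteen-point titrations, each run in triplicate, with a 30 min room-temperature incubation beforehand.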

A short description of experiment [14]: qHTS assay to identify small molecule agonists of H2AX (AID 1224845; active = well fitted activation curve with a large enough effect in the signal ratio in the repeat runs, not every such curve was filed as active; the % refers to the signal ratio). The method, boiled down:
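Phospho-H2AX Ser139 measured by HTRF (ex 320 nm; em 665 and 620 nm) after 24 hr antibody incubation. Compounds, 15 concentrations, 0.76% DMSO, were applied to CHO-K1 cells for 3hr at 37C before lysis.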

Experiment [15] can be described thus: qHTS assay to identify small molecule antagonists of the estrogen related receptor signaling pathway with the pleiotropic PPARgamma coactivator (PGC) from Tox21 10K library (AID 1224841; call rule not given here; also: actives are mostly falling curves and most rising ones were filed inactive; nearly all actives have a fitted effect of over 50% in size; also: potency is read from the fitted curve at half-maximal effect). Put shortly: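 Cells stably carrying the PGC/ERR reporter, seeded at 2,000 per well, received pin-transferred compounds 6 h post-plating. Exposure lasted 18 h at 37 C. Signal: One-Glo luminescence.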

Experiment [16] is described as follows: qHTS assay to identify small molecule agonists of the estrogen related receptor signaling pathway with the pleiotropic PPARgamma coactivator (PGC) from Tox21 10K library (AID 1224842). Also: nearly all actives have a fitted effect of over 15% in size. The method, boiled down: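 Luminescence from One-Glo (30 min, room temperature) measured after PGC/ERR cells had 18 h at 37 C with pinned compound (23 nL in DMSO). Cells had been seeded at 2,000 per well and pre-incubated 6 h.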

9 molecules from PubChem BioAssay (Tox21) can be followed below.

Records with an inconclusive call do not appear. Active and inactive are the calls of the source. Unless noted, calls follow the shape of the dose curve; as a rule, active = well fitted curve in the direction sought with a large enough effect in the repeat runs; inconclusive = weak or mixed curves; inactive = no such curve, though single readings can be large; an effect the other way counts as inactive or inconclusive.

Nuclear receptor subfamily 1 group I member 3 (Homo sapiens), sequence (Q14994 whole entry, looked up): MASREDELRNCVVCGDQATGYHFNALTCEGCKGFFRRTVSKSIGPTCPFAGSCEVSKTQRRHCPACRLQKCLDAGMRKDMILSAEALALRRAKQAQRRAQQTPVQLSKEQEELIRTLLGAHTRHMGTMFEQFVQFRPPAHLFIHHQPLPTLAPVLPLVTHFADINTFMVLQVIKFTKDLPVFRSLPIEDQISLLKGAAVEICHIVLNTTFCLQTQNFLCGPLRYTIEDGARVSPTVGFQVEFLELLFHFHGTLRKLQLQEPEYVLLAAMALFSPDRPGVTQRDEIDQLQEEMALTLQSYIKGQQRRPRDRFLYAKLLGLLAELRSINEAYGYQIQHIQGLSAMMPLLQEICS
Thyrotropin receptor (Homo sapiens), sequence (P16473 whole entry, looked up): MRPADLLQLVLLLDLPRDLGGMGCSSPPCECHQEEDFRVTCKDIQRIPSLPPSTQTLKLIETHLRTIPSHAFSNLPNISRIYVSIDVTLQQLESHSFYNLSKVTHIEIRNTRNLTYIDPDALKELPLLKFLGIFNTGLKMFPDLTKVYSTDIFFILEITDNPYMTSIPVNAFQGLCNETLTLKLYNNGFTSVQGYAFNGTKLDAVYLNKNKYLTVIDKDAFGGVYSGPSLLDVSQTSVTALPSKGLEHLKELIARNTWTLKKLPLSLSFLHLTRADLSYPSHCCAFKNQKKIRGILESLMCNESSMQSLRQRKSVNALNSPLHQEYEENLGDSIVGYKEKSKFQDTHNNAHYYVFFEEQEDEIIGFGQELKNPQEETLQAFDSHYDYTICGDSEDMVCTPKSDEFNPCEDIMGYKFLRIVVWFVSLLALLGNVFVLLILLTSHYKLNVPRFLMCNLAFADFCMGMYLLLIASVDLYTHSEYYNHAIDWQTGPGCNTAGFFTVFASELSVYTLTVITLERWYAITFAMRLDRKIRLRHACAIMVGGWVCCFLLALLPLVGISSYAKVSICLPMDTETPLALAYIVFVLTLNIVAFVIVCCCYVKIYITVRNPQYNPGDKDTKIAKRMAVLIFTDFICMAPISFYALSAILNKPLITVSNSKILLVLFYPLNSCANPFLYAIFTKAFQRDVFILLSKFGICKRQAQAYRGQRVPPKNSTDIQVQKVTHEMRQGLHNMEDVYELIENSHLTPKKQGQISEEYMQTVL
Luciferin 4-monooxygenase (Photinus pyralis), sequence (P08659 whole entry, looked up): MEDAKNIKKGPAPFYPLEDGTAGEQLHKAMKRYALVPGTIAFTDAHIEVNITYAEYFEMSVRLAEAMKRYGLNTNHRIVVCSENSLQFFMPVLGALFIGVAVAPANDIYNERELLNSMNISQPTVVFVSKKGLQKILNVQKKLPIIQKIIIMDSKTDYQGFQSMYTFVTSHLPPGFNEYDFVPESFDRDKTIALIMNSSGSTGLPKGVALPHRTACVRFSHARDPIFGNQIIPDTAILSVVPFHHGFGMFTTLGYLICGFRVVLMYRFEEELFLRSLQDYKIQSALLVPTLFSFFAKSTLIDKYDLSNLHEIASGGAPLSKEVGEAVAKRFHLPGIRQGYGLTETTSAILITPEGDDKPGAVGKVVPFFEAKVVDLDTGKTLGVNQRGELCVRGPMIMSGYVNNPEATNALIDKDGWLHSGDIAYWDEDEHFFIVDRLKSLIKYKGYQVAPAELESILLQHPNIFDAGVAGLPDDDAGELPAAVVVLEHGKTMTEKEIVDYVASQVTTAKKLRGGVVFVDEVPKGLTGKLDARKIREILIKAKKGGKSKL

`CCCSP(=O)(OCC)SCCC`: the Potency entry in [1], in experiment [2], in experiment [4], in experiment [5], in [6] and in experiment [7] was “inactive” throughout. Besides, the Potency entry in [9] and in experiment [10] was “inactive” throughout. The molecule was called inactive in [3]. For the same molecule, the Potency in experiment [8] is 25.2 µM (active).
Consider `SCc1ccco1`, for which the Potency entry in experiment [11], in experiment [12], in experiment [5], in [6], in experiment [7] and in experiment [13] was “inactive” each time. In addition, the Potency result in [10] and in [14] was “inactive” each time.
Consider `CN(C)CCc1c[nH]c2cccc(O)c12`, for which the Potency entry in [11], in experiment [4], in experiment [12], in experiment [5], in [9] and in experiment [10] was “inactive” in each case.
On to `CC(=O)[O-].[Tl+]`, for which the Potency entry in [11], in experiment [5], in experiment [6], in [9] and in experiment [14] was “inactive” throughout. The Potency in [4] was 61.5 µM (active).
As for `CCN(CC)C(=S)[S-].CCN(CC)C(=S)[S-].[Zn+2]`, the Potency was 30.4 µM (active) in experiment [11]; 35.3 µM (active) in experiment [12]; 3.04 µM (active) in [5]; 1.36 µM (active) in experiment [6]; 2.41 µM (active) in [9]. The Potency entry in experiment [13] is “inactive”.
As to `CCc1cc(C)cc(CC)c1-c1c(OC(=O)C(C)(C)C)n2n(c1=O)CCOCC2`, the Potency entry in experiment [11], in [12], in experiment [5], in [9], in experiment [16] and in experiment [13] was “inactive” each time. For the same molecule, the Potency result in experiment [10] and in experiment [14] was “inactive” in each case. Also, the Potency in experiment [15] was 8.63 µM (active).
As to `O=[N+]([O-])c1ccc(Oc2ccc(C(F)(F)F)cc2[N+](=O)[O-])cc1`, the Potency result in experiment [11], in experiment [12], in [5], in experiment [6], in experiment [7] and in [9] was “inactive” each time. Moreover, the Potency entry in [15], in [16], in [13], in experiment [10] and in experiment [14] was “inactive” each time.
With `COP(=O)(OC)SCn1c(=O)oc2cc(Cl)cnc21`, the Potency entry in experiment [11], in experiment [12], in [8], in [9], in experiment [16] and in experiment [14] was “inactive” throughout. The Potency in [5] is 30.6 µM (active); in experiment [13] it was 24.3 µM (active); in [10] it was 49 µM (active).
`CCC(C)c1cc(C(C)(C)C)cc(-n2nc3ccccc3n2)c1O` (stereo not drawn): the Potency result in experiment [11], in experiment [12], in experiment [5], in experiment [6], in [9] and in [16] was “inactive” throughout. Besides, in experiment [14], the Potency entry was “inactive”. In experiment [10], the Potency is 19 µM (active).
